The sample as a whole holds a higher share of hits than the screen did.
Pf Dd2 inh: qHTS Primary assay for Inhibitors of Plasmodium falciparum Dd2 growth in vitro. actives 4.3% (n = 120,000). Potency, µM (highest dose often 28.9 µM), inactives show top-dose activity, negative = inhibition, usual class: inhibitors. P. falciparum Dd2 growth, SYBR Green, 72 h; active = well fitted inhibition curve with a large enough effect;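 also: plate controls were DMSO vehicle for no effect and reference drug for full effect; nearly all actives have a fitted effect of over 65% in size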
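Infected erythrocytes (Dd2, 0.3% parasitemia, 2.5% hematocrit final) are added to compound in RPMI-1640/Albumax II medium, grown 72 h at 37C in low oxygen, then lysed with saponin/Triton-X containing SYBR Green and read by fluorescence.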
An asterisk follows results filed as active; i = inactive; [ ] = remark or other dose. Potency is read from the fitted curve at half-maximal effect.

SMILES | Pf Dd2 inh
COc1cccc(CN2CCc3nc(Nc4ccc5c(c4)OCCO5)ncc3C2)c1 | -20%
COC(=O)N1CCCCC(NC(=O)CCCc2nc(-c3ccccc3C)no2)C1 (stereo not drawn) | -19%
Cc1ccc(C(=O)N2CCCC(n3cc(-c4nc(-c5ccccc5)no4)nn3)C2)s1 (stereo not drawn) | i
CCCNC(=O)CCSc1nc(-c2ccc3c(c2)OCO3)cc(C(F)(F)F)n1 | 5µM*
COc1ccc(C(=O)NC[C@@H]2C=C(C)[C@H](Cc3nnc(-c4ccncc4)o3)C[C@H]2C(C)C)cc1 | 3.5µM*
CCC(CC)C(=O)N[C@H]1CCN2C(=O)c3cc(-c4cccs4)ccc3NC(=O)[C@@H]2C1 | i
Cc1ccc(C2=NC3(CCN(C(=O)c4cccc(N(C)C)c4)CC3)ON2)cc1 | -8%
Cc1noc(-c2cn(C3CCN(C(=O)c4cccc(F)c4)CC3)nn2)n1 | i
O=C(Nc1ccccc1)N[C@H]1C[C@H]2C(=O)NC[C@@H](CCC(=O)N3CCc4ccccc43)N2C1 | -10%
CNC(=O)C(C)(C)N1CCC[C@H]1C(=O)N1CCc2ccccc2C1 | i
CCN1CCC2(CCC1=O)CN(C(=O)CCc1cccnc1)CCN2C (stereo not drawn) | -7%
OCCCc1nc2n(n1)C(c1cccc(Cl)c1)C=C(c1ccccc1)N2 (stereo not drawn) | i
COc1ccccc1CC(=O)Nc1cnc(-c2cccc(Cl)c2)nc1 | i
CN1C(=O)[C@H]2CN(Cc3ccc(Br)cc3)C[C@H]2C1=O | 19%
COc1ccc(-c2nc3cc(C)ccc3cc2CN2CCCC(CO)C2)cc1OC (stereo not drawn) | -20%
COc1ccc(N2CC(C(=O)N3CCC(C(=O)NCc4ccc(F)cc4)C3)NC2=O)cc1 (stereo not drawn) | -2%
CN(CC1CCOCC1)S(=O)(=O)c1ccc(Cl)cc1 | -4%
COc1ccc(N(CC(=O)NCCc2ccccc2)S(=O)(=O)c2c(C)nn(C)c2C)cc1 | -13%
Cc1ccc(Cl)cc1N1CCN(S(=O)(=O)c2ccc3[nH]c4c(c3c2)CCCC4)CC1 | -25%
O=S1(=O)CCC(S(=O)(=O)N2CCOCC2)C1 (stereo not drawn) | -3%
CC(C)(C)OC(=O)N1CCC(c2c(C(=O)N3CCN(c4ncccn4)CC3)cnn2-c2ccc(F)cc2F)CC1 | -18%
CN1CCC(N2C[C@@H]3C[C@H]2C(=O)N(Cc2ccc(OC(F)(F)F)cc2)c2ccccc2O3)CC1 | 10µM*
O=C(NCc1ccccc1)N1CCC2(CCCCO2)CC1 | -2%
Cc1ccc(-n2c(C3CCN(C(=O)c4ccc(C#N)cc4)CC3)n[nH]c2=O)cc1 | -2%
CCn1cc(S(=O)(=O)c2cc(C)cc(C)c2)c(=O)c2cc(F)c(N3CCCC3)cc21 | i
SMILES | Pf Dd2 inh
CN1[C@@H](CCC(=O)NCc2cccs2)CNC(=O)[C@@H]2[C@H]1CCN2Cc1ncc[nH]1 | 13%[44.1 µM]
COc1ccc(Cl)cc1C(=O)Nc1ccc2c(c1)CCC(=O)N2 | -7%
O=C(CC1COCCN1)NCCc1cnn(-c2ccccc2)c1 (stereo not drawn) | -22%
COc1cccc(-c2cc(-c3ccncc3)c3cncn3c2)c1OC | 10µM*
C=CCn1c(-c2cccs2)cn2cc(C(=O)NC(CC)CO)nc2c1=O (stereo not drawn) | 1%
O=C1CCN(S(=O)(=O)c2ccccc2)CCCN(Cc2ccccn2)CCN1 | i
COc1cc(C2c3c(oc4ccc(C)cc4c3=O)C(=O)N2Cc2ccc(F)cc2)ccc1O (stereo not drawn) | -5%
Cc1ccc(-c2cccc(CN3CC4CCC(C3)N4c3ccc(C(F)(F)F)cc3)c2)c(C)c1 | 185%
O=c1c(S(=O)(=O)c2cccc(Cl)c2)cn(Cc2ccccc2)c2cc(N3CCCCC3)c(F)cc12 | i
CCOc1nccnc1NC1CCN(S(=O)(=O)C2CC2)CC1 | 46%[5.79 µM]
CCOc1cccc(CN(C)C(=O)CN2CC3(CCN(C)CC3)CC2=O)c1 | -20%
COc1ccccc1OCCn1c(COc2cc(C)ccc2C)nc2ccccc21 | 6.3µM*
CS(=O)(=O)N1CCn2cc(C(=O)Nc3ccc(Cl)cc3Cl)nc2C1 | -4%
Cc1ccc2[nH]c(=O)c(CCC(=O)O)cc2c1 | 21%
Cc1cc(C(=O)NC2CCN(C(=O)N3CC4CC(C3)[C@H]3CCCC(=O)N3C4)CC2)nn1C (stereo partly drawn) | 10%
Cc1nc(C)c(C(=O)N2CCCC2c2nc(CCOCC3CCCC3)no2)s1 (stereo not drawn) | -12%
COc1ccc([C@H]2C[C@@H](O)[C@@H](O)[C@@H]2NCc2cccc(C(F)(F)F)c2)cc1 | 8.9µM*
CCCS(=O)(=O)N[C@@H]1CN(C)C[C@H]1CN(C)C | 16%
O=c1c2c(n(Cc3cccnc3)n1-c1ccccc1)CN(Cc1ccc(O)cc1)CC2 | 2%[44.1 µM]
CN(C(=O)Cc1cccc(Cl)c1)C1CCc2ccccc21 (stereo not drawn) | i
COC1CN(C2CCNCC2)C12CCOCC2 (stereo not drawn) | 6%
COc1ccc([C@H](C)NC(=O)c2c(C)noc2-c2ccc(OC(F)(F)F)cc2)cc1 | i
c1ccc(CN2C[C@H]3CCNC[C@H]32)cc1 | i
COc1ccc(-c2nc3nc(C)cc(Nc4cccc(C(F)(F)F)c4)n3n2)cc1 | 6%
COc1ccc(NC(=O)CSc2nc3c([nH]c4ccccc43)c(=O)n2-c2ccccc2)c(OC)c1 | 5µM*
SMILES | Pf Dd2 inh
COCCN1C(=O)[C@@H]2C[C@@H](CN2Cc2cccc(OC)c2)Oc2ccccc21 | 10µM*
O=C(NC1CCCCC1)C1CN(C(=O)COc2ccc(F)cc2)CC12CCOCC2 (stereo not drawn) | -8%
COc1ccc(-c2cc(-c3c(C)noc3C)c3cncn3c2)cc1 | 5µM*
CCOc1ccccc1C(=O)NCc1nnc2c(-c3nc(C4CC4)no3)cccn12 | 3.2µM*
COc1ccc(C2(C(=O)NCCc3ncc(C)n3CC3CC3)CC2)cc1 | -32%
COc1ccc(NC(=O)C2CN(S(=O)(=O)c3cccnc3)CC23CCCCC3)cc1 (stereo not drawn) | -26%
CC(C)[C@@H](C(N)=O)N1CC[C@H]2CN(C(=O)Nc3ccccc3)CC[C@H]2CC1=O | 1%[44.1 µM]
CS(=O)(=O)N(C1CCOCC1)C1CN(C(=O)Nc2ccccc2)C1 | -4%
O=C(Nc1ccc(-c2nnc3n2CCCC3)cc1)Nc1ccccc1F | -17%
COc1cccc(OCc2nc3ccccc3n2Cc2ccccc2)c1 | 50%[5.79 µM]
CN1CCC(C(=O)N2Cc3ccccc3CC3(CCCN(CC4CCNC4)C3)C2)CC1 (stereo not drawn) | 8%
O=C(CC1CCCC1)N1CCC2(CC1)CC(N(C(=O)c1ccccc1)C1CC1)CCO2 (stereo not drawn) | -9%
COC1C(=O)N(c2cccc(F)c2)C12CCN(Cc1ccc(F)cc1F)CC2 (stereo not drawn) | 10µM*
CCNC(=O)N[C@H]1[C@H](O)[C@H](O)C[C@@H]1c1cccc(C)c1 | i
O=C(Nc1ccc2c(N3CCOCC3)ncnc2c1)c1ccccc1C(F)(F)F | i
O=C([C@@H]1C[C@H](Oc2cccnc2)CN1C(=O)c1cc2ccccc2[nH]1)N1CCCC1 | i
Cc1cnc(CC2CCN(S(=O)(=O)c3ccccc3)CC2)n1Cc1ccccc1 | 0.56µM*
COc1ccc(-c2noc([C@@H]3C[C@H](NC(=O)NC(C)C)CN3C)n2)cc1 | 22%[44.1 µM]
CCOc1ccc(C(=O)N2CCCN(c3cc(-c4ccc(Cl)cc4)[nH]n3)CC2)cc1OCC | 5µM*
CN(C)C[C@@H]1CN(c2ncccn2)C[C@H]1NC(=O)c1ccc2[nH]ccc2c1 | i
FC1(F)C[C@@H](c2nnc(C3CC3)o2)N(C2CCOCC2)C1 | 8%

Compound activity deposited in PubChem by National Center for Advancing Translational Sciences (NCATS).
